Results filed as inconclusive are left out. The source made the active and inactive calls. Rule for the calls, unless noted: active = hit-call score of the fitted dose curve at least 0.9, where 1 is the maximum; inconclusive = response in the unintended direction; inactive = score below 0.9.
What was measured:
[1] = Tanguay_ZF_120hpf_TRUN_legacy: (Legacy) Oregon State University Tanguay Lab 120 Hour Post-fertilization zebrafish Assay for Truncated Body (AID 2283655)
In short: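 Tropical 5D wild-type embryos, dechorionated with pronase at 4 hpf, were placed singly in wells at 6 hpf and statically exposed at 28C until 120 hpf, final DMSO 0.64%. Truncated body was scored present/absent by brightfield microscopy.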

[2] = Tanguay_ZF_120hpf_NC_legacy: (Legacy) Oregon State University Tanguay Lab 120 Hour Post-fertilization zebrafish Assay for Notochord and Tail Malformation (AID 2283656)
In short: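 Dechorionated 5D zebrafish, 1/well from 6 hpf; static exposure to 120 hpf, 28C, sealed, dark; final DMSO 0.64% v/v. NC scored binary (present/absent); dead embryos not scored. Fit vs DMSO baseline, gain direction.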

[3] = tested on: Thyroperoxidase (TPO), gene 54314; assay: CCTE_Simmons_AUR_rTPO: CCTE's Amplex UltraRed Assay for Thyroperoxidase (TPO) Inhibition, Simmons Lab (AID 2283662);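 for AC50: potency for loss of signal meaning inhibition of peroxidase activity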
In short: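 Cell-free peroxidase activity assay using rat thyroid gland microsomes with excess H2O2 (300 uM) and 25 uM Amplex UltraRed. Compounds tested from 5 nM to 87.5 uM; fluorescence measured after 30 min at 37C, analysed relative to DMSO baseline.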

[4] = Tanguay_ZF_120hpf_TR_legacy: (Legacy) Oregon State University Tanguay Lab 120 Hour Post-fertilization zebrafish Assay for Touch Response (AID 2283667)
In short: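 Tropical 5D wild-type zebrafish embryos were exposed statically in sealed, foil-covered plates at 28C until 120 hpf, with 0.64% (vol/vol) final DMSO. Touch response was scored as present or absent; embryos that died were not scored.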

[5] = Tanguay_ZF_120hpf_SWIM_legacy: (Legacy) Oregon State University Tanguay Lab 120 Hour Post-fertilization zebrafish Assay for Swim Bladder Malformation (AID 2283654);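 note: swim bladder malformation in each larva scored yes or no under brightfield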
In short: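 Dechorionated Tropical 5D wild-type embryos, placed singly from 6 hpf, were statically exposed at 28C to 120 hpf with 0.64% DMSO final; swim bladder malformation was scored present/absent by brightfield microscopy, gain of signal relative to DMSO controls.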

[6] = read-out: ABC Transporter (ABCB1), ABCB1 (gene 5243); assay: CLD_ABCB1_6hr: CellzDirect (CLD) Gene Expression Assay for ABC Transporter (ABCB1) at 6 hours (AID 2283659);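 note: hits raise ABCB1 transcript above the DMSO vehicle baseline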
In short: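 Primary human hepatocytes (two donor preparations) dosed daily for two days with chemicals at multiple concentrations, 0.2% DMSO vehicle; harvested 6 h post-dose. ABCB1 mRNA induction quantified by qNPA chemiluminescence; gain-of-signal fitted versus DMSO.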

[7] = read-out: Broad substrate specificity ATP-binding cassette transporter ABCG2 (Homo sapiens) (UniProt Q9UNQ0); assay: CLD_ABCG2_6hr: CellzDirect (CLD) Gene Expression Assay for ABC Transporter (ABCG2) at 6 hours (AID 2283660)
In short: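 Primary human hepatocytes dosed daily with chemicals at multiple concentrations (0.2% DMSO vehicle), harvested 6 h after dosing. ABCG2 mRNA induction read by quantitative nuclease protection assay (qNPA) chemiluminescence; gain of signal fitted against DMSO baseline.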

[8] = read-out: xenobiotic metabolism (CYP1A1), CYP1A1 (gene 1543); assay: CLD_CYP1A1_6hr: CellzDirect (CLD) Gene Expression Assay for xenobiotic metabolism (CYP1A1) at 6 hours (AID 2283661)
In short: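 Primary human hepatocytes from two donors, compound versus 0.2% DMSO vehicle. CYP1A1 mRNA measured 6 h after dosing by quantitative nuclease protection assay with chemiluminescent read-out; induction fitted relative to DMSO, cytotoxicity flagged by microscopy.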

[9] = read-out: xenobiotic metabolism (CYP1A2), CYP1A2 (gene 1544); assay: CLD_CYP1A2_6hr: CellzDirect (CLD) Gene Expression Assay for xenobiotic metabolism (CYP1A2) at 6 hours (AID 2283663)
In short: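 Primary human hepatocytes from two donor preparations, dosed daily with multiple concentrations in 0.2% DMSO and harvested at 6 h. CYP1A2 mRNA induction measured by chemiluminescent qNPA, gain of signal fitted against DMSO; cytotoxicity flagged morphologically.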

[10] = read-out: xenobiotic metabolism (CYP2C9), CYP2C9 (gene 1559); assay: CLD_CYP2C9_6hr: CellzDirect (CLD) Gene Expression Assay for xenobiotic metabolism (CYP2C9) at 6 hours (AID 2283664)
In short: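 Primary human hepatocytes dosed daily with test chemicals at multiple concentrations; harvested at 6 h. CYP2C9 mRNA induction measured by qNPA chemiluminescence. Gain of signal fitted against 0.2% DMSO vehicle; cytotoxicity annotated from phase-contrast morphology.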

[11] = read-out: alkyl and aryl transferase (GSTA2), GSTA2 (gene 2939); assay: CLD_GSTA2_6hr: CellzDirect (CLD) Gene Expression Assay for alkyl and aryl transferase (GSTA2) at 6 hours (AID 2283666)
In short: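 Primary human hepatocytes from two donor preparations were dosed daily with fresh compound at multiple concentrations, 0.2% DMSO vehicle. GSTA2 mRNA was measured at 6 hours by qNPA chemiluminescence; induction fitted relative to DMSO, with cytotoxicity flagged morphologically.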

[12] = read-out: sulfotransferase (SULT2A), SULT2A1 (gene 6822); assay: CLD_SULT2A_6hr: CellzDirect (CLD) Gene Expression Assay for sulfotransferase (SULT2A) at 6 hours (AID 2283669);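 note: hits raise transcript level above the DMSO vehicle baseline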
In short: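 Primary human hepatocytes from two donor preparations were dosed daily with chemicals or 0.2% DMSO and harvested at 6 h. Transcript induction read by qNPA chemiluminescence, fitted for gain of signal relative to DMSO; morphology-based cytotoxicity annotated.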

[13] = CLD_ACTIN_24hr: CellzDirect (CLD) Gene Expression Assay for Baseline Control (Actin) at 24 hours (AID 2283670)
In short: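 Primary human hepatocytes dosed over multiple concentrations with 0.2% DMSO vehicle; actin mRNA measured at 24 h by qNPA chemiluminescence. Background control endpoint, fitted as gain of signal versus DMSO.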

[14] = read-out: glucuronosyltransferase (UGT1A1), UGT1A1 (gene 54658); assay: CLD_UGT1A1_6hr: CellzDirect (CLD) Gene Expression Assay for glucuronosyltransferase (UGT1A1) at 6 hours (AID 2283672)
In short: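 Primary human hepatocytes from two donor preparations, dosed with fresh solutions in 0.2% DMSO, harvested at 6 h. UGT1A1 mRNA measured by qNPA chemiluminescence; induction fitted upward versus DMSO.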

[15] = read-out: solute carrier (SLC22A6), SLC22A6 (gene 9356); assay: LTEA_HepaRG_SLC22A6: Life Technologies and Expression Analysis (LTEA) Assay for solute carrier (SLC22A6) using HepaRG (AID 2283653; active = hit-call score of the fitted dose curve at least 0.9, where 1 is the maximum; inactive = score below 0.9); details: mRNA level, 48 h; actives raise or lower the signal
In short: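 Differentiated human HepaRG cells were exposed for 48 h in serum-free induction medium to eight concentrations (top 100 uM, half-log steps, 0.5% DMSO), in duplicate. SLC22A6 mRNA was quantified by qRT-PCR, normalised to ACTB, GAPDH and POLR2A, and fitted bidirectionally against DMSO.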

[16] = read-out: solute carrier (SLC10A1), SLC10A1 (gene 6554); assay: LTEA_HepaRG_SLC10A1: Life Technologies and Expression Analysis (LTEA) Assay for solute carrier (SLC10A1) using HepaRG (AID 2283657; active = hit-call score of the fitted dose curve at least 0.9, where 1 is the maximum; inactive = score below 0.9); details: mRNA level, 48 h; actives raise or lower the signal
In short: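 Differentiated HepaRG cells were plated 48 h, then exposed in serum-free induction medium for 48 h to 8 concentrations (top 100 uM, half-log steps, 0.5% DMSO). SLC10A1 mRNA was quantified by qRT-PCR normalized to ACTB, GAPDH, POLR2A; bidirectional fit versus DMSO.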

[17] = read-out: matrix metalloproteinase-1 (MMP1), MMP1 (gene 4312); assay: LTEA_HepaRG_MMP1: Life Technologies and Expression Analysis (LTEA) Assay for matrix metalloproteinase-1 (MMP1) using HepaRG (AID 2283658; active = hit-call score of the fitted dose curve at least 0.9, where 1 is the maximum; inactive = score below 0.9); details: mRNA level, 48 h; actives raise or lower the signal
In short: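 Differentiated HepaRG cells, plated 48 h then switched to serum-free induction medium, were exposed in duplicate for 48 h to eight half-log concentrations up to 100 uM in 0.5% DMSO; MMP1 mRNA measured by qRT-PCR, normalized to ACTB, GAPDH, POLR2A.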

[18] = read-out: Cytochrome P450 (CYP24A1_1), CYP24A1 (gene 1591); assay: LTEA_HepaRG_CYP24A1_1: Life Technologies and Expression Analysis (LTEA) Assay for Cytochrome P450 (CYP24A1_1) using HepaRG (AID 2283671; active = hit-call score of the fitted dose curve at least 0.9, where 1 is the maximum; inactive = score below 0.9); details: mRNA level, 48 h; actives raise or lower the signal
In short: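 HepaRG, 48 h exposure, 8-pt half-log series from 100 uM in 0.5% DMSO, duplicates. Readout: TaqMan qRT-PCR of CYP24A1 mRNA, housekeeping-normalized (ACTB/GAPDH/POLR2A). Bidirectional curve fit vs DMSO baseline.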

[19] = read-out: organic anion transporter (SLCO1B1), SLCO1B1 (gene 10599); assay: CLD_SLCO1B1_6hr: CellzDirect (CLD) Gene Expression Assay for organic anion transporter (SLCO1B1) at 6 hours (AID 2283668);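 note: active means mRNA induction above DMSO baseline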
In short: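 Primary human hepatocytes dosed daily with test chemicals (multiple concentrations) in 0.2% DMSO vehicle; harvested at 6 h. SLCO1B1 mRNA quantified by qNPA chemiluminescence, fitted as gain-of-signal versus DMSO; cytotoxicity from phase-contrast morphology flagged alongside.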

[20] = read-out: xenobiotic metabolism (CYP1A1), CYP1A1 (gene 1543); assay: CLD_CYP1A1_24hr: CellzDirect (CLD) Gene Expression Assay for xenobiotic metabolism (CYP1A1) at 24 hours (AID 2283673);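 note: CYP1A1 mRNA level by quantitative nuclease protection with chemiluminescence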
In short: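 Primary human hepatocytes dosed daily with fresh solutions in 0.2% DMSO vehicle. mRNA measured at 24 h by quantitative nuclease protection assay with chemiluminescence; gain-of-signal fit versus DMSO, with morphology-based cytotoxicity flags.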

Measured: AC50

Chain of Broad substrate specificity ATP-binding cassette transporter ABCG2 (Homo sapiens) (Q9UNQ0 whole entry, looked up): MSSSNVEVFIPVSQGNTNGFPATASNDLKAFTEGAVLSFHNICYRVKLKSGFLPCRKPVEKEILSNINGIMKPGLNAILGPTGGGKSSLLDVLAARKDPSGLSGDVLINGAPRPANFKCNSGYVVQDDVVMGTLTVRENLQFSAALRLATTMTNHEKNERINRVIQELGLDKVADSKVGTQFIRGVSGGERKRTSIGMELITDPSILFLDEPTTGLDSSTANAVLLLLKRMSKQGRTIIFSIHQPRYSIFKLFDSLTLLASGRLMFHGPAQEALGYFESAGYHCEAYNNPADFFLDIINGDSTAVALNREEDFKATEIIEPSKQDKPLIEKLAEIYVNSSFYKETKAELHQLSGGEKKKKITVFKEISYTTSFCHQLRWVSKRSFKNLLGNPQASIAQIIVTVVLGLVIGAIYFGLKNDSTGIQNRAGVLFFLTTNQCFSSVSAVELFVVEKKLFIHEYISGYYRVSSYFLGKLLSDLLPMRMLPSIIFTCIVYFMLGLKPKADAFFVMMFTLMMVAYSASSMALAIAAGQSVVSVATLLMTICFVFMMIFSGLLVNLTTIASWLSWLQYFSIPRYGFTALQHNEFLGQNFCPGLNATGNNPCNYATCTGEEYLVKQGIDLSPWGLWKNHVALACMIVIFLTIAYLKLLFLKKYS

Oc1ccc(C(c2ccc(O)cc2)(C(F)(F)F)C(F)(F)F)cc1
active: [1] 53 µM | [3] 21.7 µM | [4] 52.8 µM
inactive: [2]

CCCCCCCCOC(=O)c1ccccc1C(=O)OCCCCCCCC
active: [3] 11.8 µM
inactive: [1] | [2] | [4]

Clc1ccc(C(c2ccccc2Cl)C(Cl)(Cl)Cl)cc1 (centres undefined)
inactive: [5] | [1] | [2]

O=C(NC(=O)c1c(F)cccc1F)Nc1cc(Cl)c(OC(F)(F)C(F)F)c(Cl)c1
active: [3] 20.7 µM
inactive: [1] | [2] | [4]

C=CC(=O)NCNC(=O)C=C
inactive: [5] | [1] | [2] | [4]

CN(C)c1nc(=O)n(C2CCCCC2)c(=O)n1C
inactive: [1] | [2] | [6] | [7] | [8] | [9] | [10] | [11] | [12] | [13] | [14]

O=C(O)C(F)(F)C(F)(F)C(F)(F)C(F)(F)C(F)(F)C(F)(F)C(F)(F)C(F)(F)C(F)(F)F
active: [16] 23.3 µM | [17] 72.2 µM | [3] 22.7 µM
inactive: [15] | [1] | [2] | [4] | [18]

O=C(O)C(F)(F)C(F)(F)C(F)(F)C(F)(F)C(F)(F)C(F)(F)C(F)(F)C(F)(F)F
inactive: [1] | [2] | [3] | [4]

COS(=O)(=O)OC
inactive: [15] | [5] | [1] | [2] | [16] | [17] | [4] | [18]
active: [3] 27 µM

CCC(C)(CC)c1cc(NC(=O)c2c(OC)cccc2OC)on1
active: [20] 20 µM
not listed: [3] | [5] | [9] | [13] | [15] | [16] | [17] | [18]
inactive: all other assays above

O=S(=O)(O)C(F)(F)C(F)(F)C(F)(F)C(F)(F)F
inactive: [1] | [2]

CN(C)CCO
inactive: [5] | [1] | [2] | [4]

Clc1ccc(C(Cl)(Cl)Cl)cc1
inactive: [5] | [1] | [2] | [3] | [4]

CC1=C2C[C@H]3[C@@H](CC=C4C[C@@H](O)CC[C@@]43C)[C@@H]2CC[C@]12O[C@@H]1C[C@H](C)CN[C@H]1[C@H]2C
inactive: [15] | [1] | [2] | [16] | [17] | [18]
active: [4] 22.5 µM

CCCCCCCCCC[N+](C)(C)CCCCCCCCCC
inactive: [1] | [2] | [4]
active: [3] 43.8 µM

Cc1cccc(C)c1N
inactive: [5] | [1] | [4]

COc1ccc(O)c(C(C)(C)C)c1
active: [3] 0.701 µM
inactive: [1] | [2] | [4]

ClC1=C(Cl)[C@]2(Cl)[C@@H]3[C@@H]4C[C@@H]([C@H]5O[C@@H]45)[C@@H]3[C@@]1(Cl)C2(Cl)Cl
inactive: [5] | [2] | [4]

Cc1ccc(O)c(C)c1
active: [3] 18.2 µM
inactive: [1] | [2] | [4]

Source: PubChem BioAssay (EPA / NIEHS)
